The values below come from PubChem BioAssay (NCI).

This is part of a sample that, as a whole, favours compounds with a hit. Of some 83,000 tested, about 20% had one in any assay.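 Single-concentration screen, 48 h exposure, 96-well plates. Endpoint: percent growth. Below 10 = active.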 A number with no mark means an inactive call. The source made the active and inactive calls.

What all share (test): NCI-60 one-dose screen, 48 h (100 = growth as untreated, 0 = no growth, -100 = all killed)
What all share (settings): 10 µM unless noted

Test [1] concerns SR leukemia.
For test [2], the system named is RPMI-8226 leukemia.
The test system of test [3] is OVCAR-8 ovarian.
The test system of test [4] is OVCAR-5 ovarian.
In test [5] the test system is OVCAR-4 ovarian.
Test [6] deals with SK-OV-3 ovarian.
The subject of test [7] is IGROV1 ovarian.
Test [8] deals with OVCAR-3 ovarian.
In test [9] the test system is HS 578T breast.
Test [10] relates to NCI/ADR-RES ovarian.

As for `CCOC(=O)c1ccc(Nc2ccnc(SCC(=O)c3ccc(C#N)cc3)n2)cc1`, the growth in test [1] was 54.1%; in test [2] it was 20.4%; in test [3], 22.8%; in test [4], 107%; in test [5], 65.2%; in test [6] it was 101%. In addition, the growth in test [7] was 79%; in test [8], 79.1%; in test [9] it was 92.1%; in [10] it was 41.5%.
Turning to `Cc1ccccc1C(c1ccccc1)c1ccccc1C`, the growth in [1] is 104%; in test [2], 89.5%; in test [3], 89.8%; in test [4], 85%; in test [5] it was 108%; in [6], 75.1%. The growth in test [7] is 92.2%; in [8], 104%; in [9], 106%; in [10], 104%.
In the case of `O=C(CNCCO)Nc1ccc2ncnc(Nc3ccc(OCc4cccc(F)c4)c(Cl)c3)c2c1`, the growth in test [1] is 12.9%; in test [2], 88.2%; in test [3], 80.4%; in test [4], 85.5%; in test [5] it was 93.8%; in [6] it was 16.4%. Further, the growth in [7] is 33.6%; in [8], 72.7%; in [9], 103%; in test [10], 90.1%.
Turning to `O=C(/C=C/c1ccc[nH]1)c1ccc(-n2ccc(C(F)(F)F)n2)cc1`, the growth in test [1] is 28.4%; in test [2], -19.3% (active); in [3] it was 88%; in test [4], 89%; in test [5], 97.7%; in [6], 114%. Moreover, the growth is 103% in test [7], 0.498% (active) in test [8], 100% in test [9] and 88.3% in test [10].
In the case of `Clc1nc(Nc2ccccc2)nc(Nc2ccccc2)n1`, the growth in [1] is 45.8%; in test [2], 82.8%; in test [3] it was 112%; in test [4], 101%; in test [5] it was 86.1%; in test [6] it was 96.5%. Further, the growth was 91.9% in test [7], 103% in test [8], 121% in [9] and 94.6% in [10].
For `O=C(CN1CCOCC1)Nc1ccc2ncnc(Nc3ccc(OCc4cccc(F)c4)c(Cl)c3)c2c1`, the growth in [1] was 64.3%; in test [2] it was 44.7%; in test [3], 63.1%; in [4] it was 69.2%; in [5], 72%; in test [6] it was 6.86% (active). Moreover, the growth in test [7] was 23.2%; in [8], 58%; in test [9], 100%; in [10], 44.7%.
Turning to `O=C(O)CNC(=O)CN1C(=O)c2ccccc2C1=O`, the growth is 102% in test [1]; 101% in test [2]; 94.4% in test [3]; 101% in test [4]; 115% in test [5]; 90.7% in test [6]. In addition, the growth in test [7] was 107%; in [8], 116%; in test [9], 113%; in test [10], 104%.
As to `Cc1nccc2c3ccc(OCc4cn(-c5ccc(Cl)cc5)nn4)cc3n(CCCc3ccccc3)c12`, the growth in test [1] was -34.1% (active); in test [2], 7.63% (active); in [3] it was -33.2% (active); in [4] it was 43.4%; in [5] it was -51.1% (active); in test [6], 53.2%. The growth in [7] was 34%; in [8], 26.6%; in test [9], -35.7% (active); in test [10] it was -44.1% (active).
For the molecule `CC(=O)Nc1ccc(C(=O)Nc2cc(-c3ccccc3)ccc2N)cc1`, the growth in [1] was 39.4%; in test [2], 83.6%; in [3], 54.9%; in test [4], 60.5%; in [5], 76.7%; in test [6], 67.9%. Moreover, the growth in test [7] was 94%; in [8], 75.2%; in [9] it was 92%; in test [10], 42.9%.
Turning to `C[C@]12CCc3nc(Nc4cccc(O)c4)sc3C1=CC[C@@H]1[C@@H]2CC[C@]2(C)/C(=N\NC(N)=S)CC[C@@H]12`, the growth in [1] is 8.77% (active); in test [2], -22.2% (active); in [3], 30.5%; in [4], 58.8%; in [5] it was 39%; in test [6], 29.9%. Also, the growth in test [7] is -35.5% (active); in test [8], -54% (active); in [9] it was -0.0546% (active); in [10], 47.8%.
On to `CCCCCCOc1ccc(/C=N/Nc2cc(C)nc3ccc(Br)cc23)cc1`, for which the growth was -32.2% (active) in test [1]; -42.4% (active) in [2]; -36.1% (active) in test [3]; -92.7% (active) in [4]; -88.5% (active) in test [5]; 101% in test [6]. Besides, the growth in test [7] was -85.3% (active); in test [8], -91.6% (active); in [9], -40.4% (active); in test [10], -67.1% (active).
`CC1(C)NCCC[C@]2(C)[C@H]3CC=C4[C@@H]5C[C@@](C)(CO)CC[C@]5(C)CC[C@@]4(C)[C@]3(C)CC[C@@H]12`: the growth was -1.3% (active) in test [1]; 20.1% in test [2]; 83.4% in test [3]; 83.3% in test [4]; 60.8% in test [5]; 93.1% in test [6]. In addition, the growth in [7] was 56.7%; in [8] it was 72.4%; in test [9], 52.7%; in test [10], 74.2%.
Take `c1ccc(-c2nn(-c3ccccc3)[n+](-c3cccc4ccccc34)n2)cc1`: the growth was 4.45% (active) in test [1]; 0.0671% (active) in test [2]; -43.5% (active) in test [3]; 48.1% in test [4]; 41.4% in test [5]; 66.3% in test [6]. Moreover, the growth in [7] is 10.6%; in [8], 8.96% (active); in test [9], 8.44% (active); in test [10] it was 90.1%.
